We go through 8 molecules from ChEMBL document CHEMBL1961873, “Compounds: GSK PKIS; Assays: Nanosyn kinase panel” (2012).

Test [1] addresses T1, Inhibitor of nuclear factor kappa-B kinase subunit epsilon (Homo sapiens) (UniProt Q14164).
T1 sequence (whole entry): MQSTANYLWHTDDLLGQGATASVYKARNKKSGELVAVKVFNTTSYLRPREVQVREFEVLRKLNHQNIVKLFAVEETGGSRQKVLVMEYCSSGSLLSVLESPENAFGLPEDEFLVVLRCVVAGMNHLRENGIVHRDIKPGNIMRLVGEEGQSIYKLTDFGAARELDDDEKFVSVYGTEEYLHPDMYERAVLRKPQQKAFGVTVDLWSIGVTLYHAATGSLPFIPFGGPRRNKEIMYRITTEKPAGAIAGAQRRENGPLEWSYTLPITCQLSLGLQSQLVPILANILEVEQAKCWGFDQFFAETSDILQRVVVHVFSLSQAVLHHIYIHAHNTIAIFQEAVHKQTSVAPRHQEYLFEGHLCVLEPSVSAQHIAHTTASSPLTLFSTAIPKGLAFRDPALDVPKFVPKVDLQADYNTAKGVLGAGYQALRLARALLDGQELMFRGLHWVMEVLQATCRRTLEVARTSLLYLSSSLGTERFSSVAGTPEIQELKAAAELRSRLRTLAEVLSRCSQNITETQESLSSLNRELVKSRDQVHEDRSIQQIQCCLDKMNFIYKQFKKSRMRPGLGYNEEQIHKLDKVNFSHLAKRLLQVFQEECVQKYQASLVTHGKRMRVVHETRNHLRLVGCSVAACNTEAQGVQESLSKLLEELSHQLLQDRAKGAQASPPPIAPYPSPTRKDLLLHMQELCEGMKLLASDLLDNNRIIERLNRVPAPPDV
As to conditions: at 1 µM.

Test [2] addresses T2, Serine/threonine-protein kinase Nek1 (Homo sapiens) (UniProt Q96PY6).
T2 sequence (whole entry): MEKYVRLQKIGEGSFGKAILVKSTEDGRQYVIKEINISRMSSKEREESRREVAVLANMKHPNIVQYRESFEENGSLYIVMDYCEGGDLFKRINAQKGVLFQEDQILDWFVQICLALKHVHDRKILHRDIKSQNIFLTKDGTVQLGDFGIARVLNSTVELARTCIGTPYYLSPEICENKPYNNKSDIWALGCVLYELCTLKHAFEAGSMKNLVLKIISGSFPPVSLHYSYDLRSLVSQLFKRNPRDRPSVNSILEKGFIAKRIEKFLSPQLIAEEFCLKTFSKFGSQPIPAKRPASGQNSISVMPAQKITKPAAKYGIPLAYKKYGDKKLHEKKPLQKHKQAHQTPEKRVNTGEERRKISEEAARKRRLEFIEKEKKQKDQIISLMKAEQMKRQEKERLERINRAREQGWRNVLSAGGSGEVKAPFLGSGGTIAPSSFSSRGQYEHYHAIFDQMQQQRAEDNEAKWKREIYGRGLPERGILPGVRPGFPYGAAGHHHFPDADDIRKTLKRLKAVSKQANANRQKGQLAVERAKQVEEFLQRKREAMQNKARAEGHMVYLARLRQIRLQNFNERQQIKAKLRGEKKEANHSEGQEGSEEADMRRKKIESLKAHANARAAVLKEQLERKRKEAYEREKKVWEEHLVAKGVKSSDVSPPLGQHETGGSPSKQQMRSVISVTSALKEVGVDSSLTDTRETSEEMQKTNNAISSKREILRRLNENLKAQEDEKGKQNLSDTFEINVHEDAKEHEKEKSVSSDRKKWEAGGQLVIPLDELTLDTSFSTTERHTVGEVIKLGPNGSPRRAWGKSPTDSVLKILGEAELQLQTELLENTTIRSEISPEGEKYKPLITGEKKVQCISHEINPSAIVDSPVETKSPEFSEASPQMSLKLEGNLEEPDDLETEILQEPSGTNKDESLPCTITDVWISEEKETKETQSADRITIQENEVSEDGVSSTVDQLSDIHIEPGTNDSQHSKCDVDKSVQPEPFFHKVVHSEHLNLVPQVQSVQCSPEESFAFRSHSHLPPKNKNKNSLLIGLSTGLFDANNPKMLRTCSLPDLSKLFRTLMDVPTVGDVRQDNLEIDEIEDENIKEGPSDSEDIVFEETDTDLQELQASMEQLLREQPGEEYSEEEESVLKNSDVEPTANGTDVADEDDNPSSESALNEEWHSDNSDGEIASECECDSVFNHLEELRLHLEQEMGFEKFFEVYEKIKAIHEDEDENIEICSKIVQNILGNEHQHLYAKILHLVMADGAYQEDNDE
The following applies: at 0.1 µM.

Test [3] deals with T2, Serine/threonine-protein kinase Nek1 (Homo sapiens). As to conditions: at 1 µM.
The target in test [4] is T3, Serine/threonine-protein kinase Nek2 (Homo sapiens) (UniProt P51955).
T3 sequence (whole entry): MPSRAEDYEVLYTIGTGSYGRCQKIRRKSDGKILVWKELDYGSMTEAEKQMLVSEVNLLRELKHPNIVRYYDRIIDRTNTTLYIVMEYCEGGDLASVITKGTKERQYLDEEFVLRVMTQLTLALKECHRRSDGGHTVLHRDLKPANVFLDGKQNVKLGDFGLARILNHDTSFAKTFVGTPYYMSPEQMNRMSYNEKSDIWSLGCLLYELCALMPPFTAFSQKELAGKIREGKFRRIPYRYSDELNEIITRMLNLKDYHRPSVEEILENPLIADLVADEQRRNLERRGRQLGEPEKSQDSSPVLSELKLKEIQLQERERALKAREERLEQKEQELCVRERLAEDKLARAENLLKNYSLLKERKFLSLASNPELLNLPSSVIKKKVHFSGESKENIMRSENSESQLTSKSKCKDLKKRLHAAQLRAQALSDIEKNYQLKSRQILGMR
As to conditions: at 0.1 µM.

Test [5] has as its target T3, Serine/threonine-protein kinase Nek2 (Homo sapiens). The following applies: at 1 µM.
Test [6] addresses Serine/threonine-protein kinase Nek6 (Homo sapiens) (UniProt Q9HC98). As to conditions: at 0.1 µM.
For test [7] the target is unchanged. The following applies: at 1 µM.
The target in test [8] is Serine/threonine-protein kinase Nek7 (Homo sapiens) (UniProt Q8TDX7). The following applies: at 0.1 µM.
The target is the same in test [9]. As to conditions: at 1 µM.
Test [10] concerns the target T4, Serine/threonine-protein kinase Nek9 (Homo sapiens) (UniProt Q8TD19).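 Further: reported value is the mean percent inhibition of NEK9.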
T4 sequence (whole entry): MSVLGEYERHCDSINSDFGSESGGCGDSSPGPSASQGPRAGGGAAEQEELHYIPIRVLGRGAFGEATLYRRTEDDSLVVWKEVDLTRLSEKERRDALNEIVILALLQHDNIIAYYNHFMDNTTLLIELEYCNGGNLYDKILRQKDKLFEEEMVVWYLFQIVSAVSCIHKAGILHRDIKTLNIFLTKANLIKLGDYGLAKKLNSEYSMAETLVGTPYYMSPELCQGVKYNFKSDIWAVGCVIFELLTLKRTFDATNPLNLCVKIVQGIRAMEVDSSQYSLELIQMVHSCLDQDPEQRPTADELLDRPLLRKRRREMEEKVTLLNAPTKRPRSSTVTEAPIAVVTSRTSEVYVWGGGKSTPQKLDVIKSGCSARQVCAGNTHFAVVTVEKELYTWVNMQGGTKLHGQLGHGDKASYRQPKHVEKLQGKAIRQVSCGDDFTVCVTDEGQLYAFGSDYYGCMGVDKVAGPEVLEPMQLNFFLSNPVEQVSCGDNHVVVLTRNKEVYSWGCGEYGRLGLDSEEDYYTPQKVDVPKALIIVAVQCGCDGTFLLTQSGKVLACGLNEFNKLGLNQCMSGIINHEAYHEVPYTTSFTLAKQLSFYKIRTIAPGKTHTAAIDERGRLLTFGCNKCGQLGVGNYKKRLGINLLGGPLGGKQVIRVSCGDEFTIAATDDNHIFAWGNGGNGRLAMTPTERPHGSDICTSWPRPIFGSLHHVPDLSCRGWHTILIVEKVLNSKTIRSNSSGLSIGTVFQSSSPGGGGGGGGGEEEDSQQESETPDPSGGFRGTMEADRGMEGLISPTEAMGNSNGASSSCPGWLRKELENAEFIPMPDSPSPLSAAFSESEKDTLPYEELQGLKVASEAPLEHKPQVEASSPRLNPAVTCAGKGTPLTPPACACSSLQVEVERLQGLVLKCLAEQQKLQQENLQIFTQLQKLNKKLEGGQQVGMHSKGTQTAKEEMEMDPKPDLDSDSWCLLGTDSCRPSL
The following applies: at 0.1 µM.

Sequence of Serine/threonine-protein kinase Nek6 (Homo sapiens) (Q9HC98 whole entry): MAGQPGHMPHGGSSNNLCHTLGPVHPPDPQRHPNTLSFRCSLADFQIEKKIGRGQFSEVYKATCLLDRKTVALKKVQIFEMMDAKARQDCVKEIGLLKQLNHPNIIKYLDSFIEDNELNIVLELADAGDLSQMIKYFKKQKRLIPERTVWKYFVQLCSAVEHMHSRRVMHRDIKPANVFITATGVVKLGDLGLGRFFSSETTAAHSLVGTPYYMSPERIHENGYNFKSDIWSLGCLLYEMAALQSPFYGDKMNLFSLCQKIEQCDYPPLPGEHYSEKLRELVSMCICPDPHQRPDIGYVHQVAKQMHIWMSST
Sequence of Serine/threonine-protein kinase Nek7 (Homo sapiens) (Q8TDX7 whole entry, looked up): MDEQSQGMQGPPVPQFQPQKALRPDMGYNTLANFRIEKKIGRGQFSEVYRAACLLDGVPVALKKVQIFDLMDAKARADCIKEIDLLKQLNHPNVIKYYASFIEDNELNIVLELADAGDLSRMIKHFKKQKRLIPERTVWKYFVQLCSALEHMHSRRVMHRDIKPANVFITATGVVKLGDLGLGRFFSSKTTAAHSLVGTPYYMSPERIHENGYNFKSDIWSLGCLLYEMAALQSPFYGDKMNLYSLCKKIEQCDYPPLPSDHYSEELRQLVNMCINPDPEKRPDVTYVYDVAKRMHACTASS

Take `Cc1ccc2c(-c3ccnc(Nc4cccc(C(F)(F)F)c4)n3)c(-c3ccccc3)nn2n1`: the inhibition – broadly, the change of the read-out against control, counted positive when it falls – in test [1] is 6.22%; in test [2], 3.11%; in [3], 2.67%; in test [4] it was 6.28%; in [5], 3.74%; in [6], 6.41%. Besides, the inhibition in [7] is 1.67%; in test [8] it was 0.74%; in [9], 5.29%; in test [10], 8.93%.
Consider `NS(=O)(=O)c1ccc(N/N=C2\C(=O)Nc3ccc(Cl)cc32)cc1`, for which the inhibition in test [1] was found to be 8.2%; in [2], 2.48%; in test [3] it was 3.33%; in test [4], 4.08%; in test [5], 4.1%; in test [6], 4.79%. Also, the inhibition in [7] stood at 4.93%; in [8] it was 2.88%; in [9], 3.63%; in test [10], 7.35%.
Consider `NC(=O)c1sc(-n2cnc3ccccc32)cc1OCc1ccccc1Br`, for which the inhibition in test [1] was 6.21%; in test [2], 1.75%; in test [3] it was 2.24%; in [4] it was 4.32%; in [5], 3.39%; in [6] it was -0.26%. Moreover, the inhibition in test [7] stood at 2.86%; in test [8], 3.33%; in [9], 9.69%; in test [10] it was 8.49%.
Consider `CCS(=O)(=O)c1ccc(OC)c(Nc2nccc(N(C)c3ccc4c(C)n[nH]c4c3)n2)c1`, for which the inhibition was determined as 6.37% in test [1]; 2.52% in [2]; 2.74% in [3]; 5.67% in test [4]; 3.85% in test [5]; 2.07% in [6]. Further, the inhibition was 0.72% in test [7], 2.57% in test [8], 5.28% in test [9] and 3.29% in [10].
Turning to `Cc1ccc2c(c1)/C(=N/Nc1ccc(S(N)(=O)=O)cc1)C(=O)N2`, the inhibition was -2.89% in test [1]; -0.29% in test [2]; 1.65% in [3]; 0.94% in test [4]; 0.07% in test [5]; -2.33% in test [6]. Also, the inhibition in test [7] was -1.82%; in test [8] it was 2.58%; in [9], 2.3%; in test [10] it was 2%.
In the case of `COc1cccc(-n2ncc3c(N/N=C/c4ccc(S(C)(=O)=O)cc4)ncnc32)c1`, the inhibition was determined as 8.64% in test [1]; 1.92% in test [2]; 5.16% in [3]; 2.11% in test [4]; 1.84% in test [5]; 1.65% in test [6]. The inhibition in [7] is -0.32%; in test [8] it was 3.45%; in [9] it was 2.28%; in [10] it was 4.38%.
`COc1cc(Nc2nccc(-c3cnn4ncccc34)n2)cc(OC)c1`: the inhibition in test [1] is 28.2%; in test [2], 2.05%; in test [3] it was 19.3%; in test [4], 2.03%; in test [5], 12%; in test [6] it was -0.86%. In addition, the inhibition was 2.06% in test [7], 2.07% in test [8], 3.54% in test [9] and 17.3% in [10].
Regarding `CN(C)C(=O)O[C@H]1CN[C@H](C#Cc2cc3ncnc(Nc4ccc(OCc5cccc(F)c5)c(Cl)c4)c3s2)C1`, the inhibition in test [1] was determined as 4.15%; in test [2], 1.2%; in test [3], 3.73%; in test [4], 4.44%; in [5], 5.04%; in [6] it was 1.81%. In addition, the inhibition in [7] was -0.96%; in test [8], 3.6%; in test [9], 2.54%; in test [10] it was 7.4%.
